Laboratory results as given in ChEMBL document CHEMBL1157539, “Thousands of chemical starting points for antimalarial lead identification” (Nature, 2010).

Tests used:
Format in all cases: functional
Plasmodium falciparum [1] = assay: GSK_TCMDC: Inhibition of Plasmodium falciparum 3D7 in whole red blood cells, using parasite LDH activity as an index of growth. Test compounds present at 2uM
Plasmodium falciparum [2] = assay: GSK_TCMDC: Inhibition of Plasmodium falciparum Dd2 in whole red blood cells, using parasite LDH activity as an index of growth. Test compounds present at 2uM
HepG2 = assay: GSK_TCMDC: Percent inhibition of human HepG2 cell line. Test compounds present at 10uM.

| SMILES | Inhibition (Plasmodium falciparum [1]) | Inhibition (Plasmodium falciparum [2]) | Inhibition (HepG2) |
| --- | --- | --- | --- |
| Cc1cccc2nc(-c3ccc(-c4ccc(NC(=O)C(C)CN5CCN(C)CC5)cc4)s3)[nH]c12 (stereo not drawn) | 100% | 99% | 17% |
| O=C(Nc1ccc(-c2nc3ccccc3[nH]2)cc1)c1ccc(S(=O)(=O)N2CCCCCC2)cc1 | 97% | 21% | 8% |
| Nc1c(Cl)cc(C(O)CNCCCCCCCCCc2ccccn2)cc1Cl (stereo not drawn) | 98% | 83% | 9% |
| N/C(=N\c1cccc(Cc2ccccc2)n1)NCc1ccccc1 | 85% | 52% | 57% |
| Cc1ccc(S(=O)(=O)N(CCCN2CCN(C)CC2)Cc2csc(-c3ccc(CNCc4ccccc4)cc3)n2)cc1.O=C(O)C(F)(F)F | 97% | 90% | 15% |
| O=C(CCN1CCCCC1)Nc1ccc(Nc2nccc(NCC(O)c3ccccc3)n2)cc1 (stereo not drawn) | 100% | 60% | 18% |
| CCCCCN1CCCC1CNS(=O)(=O)c1ccc(C(=O)Nc2cccc(C(F)(F)F)c2)cc1.O=C(O)C(F)(F)F (stereo not drawn) | 95% | 0% | 16% |
| COc1ccccc1C1CCN(C2CCC(NC(=O)/C=C/c3ccc(F)c(F)c3)CC2)CC1 (stereo not drawn) | 94% | 9% | 49% |
| O=C(Nc1ccc(-c2ccc(-c3nc4ccccc4[nH]3)s2)cc1)Nc1ccc(F)c(F)c1F | 99% | 97% | 57% |
| Cc1cc(F)ccc1[C@H]1C[C@H](N2CCOCC2)CCN1C(=O)N(C)[C@@H](C)c1cc(C(F)(F)F)cc(C(F)(F)F)c1.Cl | 100% | 99% | 4% |
| Cc1cccc2nc(-c3ccc(-c4cccc(NC(=O)c5cncn5C)c4)cc3)[nH]c12 | 100% | 1% | 2% |
| CCN(CC)CCN(CCCc1ccc(-c2ccc(C(F)(F)F)cc2)cc1)C(=O)Cn1c(CCc2cccc(F)c2F)nc(=O)c2ccccc21.O=C(O)C(O)C(O)C(=O)O | 100% | 49% | 37% |
| COc1ccc(CNC(=O)c2cnc3c(O)cccc3c2Nc2cccc(NC(=O)c3ccc(-c4ccccc4)cc3)c2)cc1.O=C(O)C(F)(F)F | 90% | 83% | 42% |
| COc1cc(Nc2nccc(N3CCC(NC(=O)c4cccc(C#N)c4)C3)n2)cc(OC)c1OC (stereo not drawn) | 91% | 76% | 13% |
| Br.CCc1ccc(OCCCON2C(=N)N=C(N)NC2(C)C)cc1 | 95% | 95% | 64% |
| N=C(N)NCCCN(Cc1ccccc1)c1ccc(Cl)cc1.O=S(=O)(O)O | 100% | 98% | 0% |
| O=C(Nc1cccc(CN2CCCN(Cc3cccc(Cl)c3)CC2)c1)c1ccc(Br)cc1.O=C(O)C(F)(F)F | 92% | 16% | 38% |
| CC(=O)Nc1csc(-c2cnc(/C=C(\C)C[C@@H]3OC[C@H](C[C@@H]4O[C@H]4[C@@H](C)[C@H](C)O)[C@@H](O)[C@H]3O)o2)c1 | 94% | 8% | 1% |
| NCC1CCCN1Cc1ccc(-c2ccc(-c3nc4cc(C(F)(F)F)ccc4[nH]3)cc2)cc1.O=C(O)C(F)(F)F (stereo not drawn) | 100% | 98% | 35% |
| Nc1ncc(-c2ccsc2)c2ccc(-c3cc(NCc4ccccc4)ncn3)cc12 | 100% | 86% | 0% |
| COc1ccc2c(=O)ccn(CCN3CCC(NCc4ccc5c(n4)NC(=O)CS5)CC3)c2c1.Cl | 98% | 99% | 7% |

| SMILES | Inhibition (Plasmodium falciparum [1]) | Inhibition (Plasmodium falciparum [2]) | Inhibition (HepG2) |
| --- | --- | --- | --- |
| O=C(NCCc1ccccc1)N(Cc1cccc(-c2ccc(CNC3CCCC3)cc2)c1)C1CCN(Cc2ccccc2)CC1.O=C(O)C(F)(F)F | 98% | 84% | 36% |
| Cl.N=C(N)Nc1ccc(OCCCCCOc2ccc(NC(=N)N)cc2)cc1 | 99% | 100% | 12% |
| COc1ccc2nccc(N3CCC(CCNCc4cc5c(cn4)OCCO5)CC3)c2n1.Cl | 100% | 100% | 18% |
| CN(Cc1ccccc1)C1CCN(c2cc(NC(=O)c3cccc(F)c3)ccn2)CC1.O=C(O)C(F)(F)F | 93% | 3% | 2% |
| N=C(N)NN=CC(=O)Nc1ccc(Br)cc1.O=S(=O)(O)O | 100% | 1% | 5% |
| Cl.Clc1ccc(OCCC2CCN(CCCCCCCN3CCC(CCOc4ccc(Cl)c(Cl)c4)CC3)CC2)cc1Cl | 99% | 82% | 100% |
| CCC(C)NS(=O)(=O)c1ccc2nc(Nc3ccc(C)c(Cl)c3)n(C(C)C(C)C)c2c1 (stereo not drawn) | 98% | 98% | 22% |
| Cc1cccc2nc(-c3ccc(-c4cccc(CN5CCC(C(N)=O)CC5)c4)cc3)[nH]c12.O=C(O)C(F)(F)F | 87% | 16% | 9% |
| Cc1cc(O)c(CN(C)Cc2ccc(N(C)C)cc2)cc1C(C)C | 100% | 98% | 3% |
| COc1cc2nc(NCCC(C)C)n3nc(-c4ccccc4)nc3c2cc1OC | 94% | 97% | 0% |
| Fc1ccc2[nH]c3c(NCCN4CCCCC4)ncnc3c2c1 | 99% | 44% | 24% |
| Cc1cc(CNCCCCCCNCc2ccc(-c3ccccc3)cc2)ccc1O | 98% | 0% | 90% |
| O=C(O)C(F)(F)F.O=C1CCCN1CCCNCc1cccc(-c2ccc(-c3nc4cc(C(F)(F)F)ccc4[nH]3)cc2)c1 | 100% | 96% | 15% |
| CCCOc1cc(OCCC)cc(-c2ccc(C(=O)Nc3ccc4ccc(C)nc4c3)c(=O)[nH]2)c1 | 100% | 76% | 11% |
| COc1ccc(NC(=O)/C=C/c2ccccc2Cl)cc1OCCN1CCC(N2CCN(C)CC2)CC1 | 100% | 49% | 19% |
| CCOC(=O)CCCCCNC[C@H](O)c1ccccc1.Cl | 98% | 0% | 2% |
| CC(C)CCN1CCC(Oc2ccc(NC(=O)c3cccs3)cc2Cl)CC1.O=C(O)C(F)(F)F | 97% | 96% | 31% |
| Nc1nc(O)c2c(n1)CCc1c(Br)cccc1-2 | 97% | 0% | 66% |
| COc1cc(Cc2cnc(N)nc2N)ccc1OCC(=O)Nc1ccc(C)cc1 | 95% | 18% | 10% |
| NC(=O)c1ccc(NCC(=O)Nc2cccc(-c3cccc(-c4nc5cc(C(F)(F)F)ccc5[nH]4)c3)c2)cc1 | 99% | 41% | 32% |
| COc1cc2ccccc2c(CON2C(=N)N=C(N)NC2(C)C)c1OC.Cl | 96% | 10% | 2% |

| SMILES | Inhibition (Plasmodium falciparum [1]) | Inhibition (Plasmodium falciparum [2]) | Inhibition (HepG2) |
| --- | --- | --- | --- |
| Cc1cc(N[C@@H](CC(C)C)C(=O)NCCOc2ccccc2)nc(NCCc2ccc(F)cc2)n1.O=C(O)C(F)(F)F | 95% | 54% | 25% |
| O=c1cc(NCCCCNCc2cccc(Br)c2)[nH]c2ccccc12 | 98% | 19% | 0% |
| Nc1nc2c(cnn2CCCCCCCP(=O)(O)O)c(=O)[nH]1 | 94% | 91% | 0% |
| CN1CCC(NCc2ccc(S(=O)(=O)Nc3ccc(Oc4cccc(Cl)c4)cc3)cc2)CC1.O=C(O)C(F)(F)F | 99% | 5% | 47% |
| CCCCN(Cc1cc(Cl)c(OC)c(OC)c1)c1ccc(C(O)(C(F)(F)F)C(F)(F)F)cc1.O=C(O)C(F)(F)F | 98% | 73% | 3% |
| Cc1noc(C)c1-c1cccc(CNCc2ccc(-c3cccc(-c4nc5ccccc5[nH]4)c3)cc2)c1.O=C(O)C(F)(F)F | 100% | 57% | 50% |
| Cc1cc(C)c(NC(=O)N[C@H]2CCN(CCCCCNC(=O)/C=C/c3ccc(Cl)c(Cl)c3)C2)c(C)c1 | 91% | 3% | 12% |
| Cc1ccc(C)c2c1[nH]c1ccc(C3=NCCN3)cc12.Cl | 100% | 0% | 29% |
| Cc1[nH]c(C)c(-c2ccc(OCCn3cnc(Cl)c3Cl)cc2)c(=O)c1Br | 95% | 35% | 2% |
| CCCNC(=O)c1cncc(-c2cccc(CNC3Cc4ccccc4C3)c2)c1.O=C(O)C(F)(F)F | 100% | 2% | 0% |
| CN1CCN(c2cc(-c3cccnc3)nc(-c3ccncc3)n2)CC1 | 100% | 89% | 11% |
| CO/C(=C\C=C\c1cc2cc(Cl)c(Cl)cc2[nH]1)C(=O)NCC(C)(C)CN(C)C | 81% | 27% | 35% |
| Cc1ccc(-c2nnc(Nc3ccc(CC(N)=O)cc3)c3ccccc23)cc1S(=O)(=O)NCC1CCCO1 (stereo not drawn) | 83% | 64% | 0% |
| Cc1onc(-c2ccccc2)c1-c1nc(NCCC(c2ccccc2)c2ccccc2)no1 | 100% | 78% | 0% |
| Cc1cc(OCC(=O)Nc2ccc(-c3nc4ccccc4[nH]3)cc2)cc(C)c1Cl | 99% | 0% | 5% |
| Cn1cc(CN2CCCC(COC(c3ccccc3)c3ccccc3)C2)cn1 (stereo not drawn) | 99% | 99% | 24% |
| O=[N+]([O-])c1ccccc1C=NN=c1c2c([nH]c3ccccc13)CCCC2 | 97% | 99% | 0% |
| Cc1cc(NC(=O)NCCN2CCC(NC(=O)c3cccc(Br)c3)C2)c2ccccc2n1.O=C(O)C(F)(F)F (stereo not drawn) | 100% | 60% | 0% |
| O=C(NCCN1CCCC1)N1CCCN(c2ncnc3cc(-c4ccc(F)cc4)sc23)CC1.O=C(O)C(F)(F)F | 81% | 19% | 5% |
